Several values for one entry are separate records, joined by “and”; a condition that tells them apart may be missing. Equal entries are not always repeated. The campaign covered roughly 5,500 compounds. About 2,000 (36%) were called active. Not shown: some 18% with an inconclusive outcome. Cut-off read from the data, not from the text of the source: active = normalized growth mostly below about 0.91 (no sharp cut-off); inconclusive = no clear call, values can overlap the other calls; inactive = mostly above about 0.92. This is one part of the list.
Test: chemical genetic growth profiling, strain panel (AID 1159580);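 note: tested at 20 µM; growth read once vehicle control cultures reached saturation at 30 °C; 1 = growth at the plate median or of vehicle wells; lower values mean less growth of the strain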
Settings: S. cerevisiae deletion strains, growth OD

Measured: normalized growth

Cc1onc(-c2ccccc2Cl)c1C(=O)N[C@@H]1C(=O)N2[C@@H]1SC(C)(C)[C@@H]2C(=O)O
inactive: locus YAL013W, strain DEP1, active compounds read low 1.01 | locus YAL021C, strain ccr4, active compounds read low 1.06 | locus YAL026C, strain drs2, active compounds read low 1.02 | locus YAL030W, strain snc1, active compounds read low 1.02 | locus YBL061C, strain skt5, active compounds read low 1.02 | locus YBR009C, strain hhf1, active compounds read low 0.994 | locus YBR021W, strain FUR4, active compounds read low 1.02 | locus YBR023C, strain chs3, active compounds read low 1.03 | locus YBR171W, strain sec66, active compounds read low 1.03 | locus YBR229C, strain ROT2, active compounds read low 1.01 | locus YBR231C, strain swc5, active compounds read low 1.03 | locus YBR279W, strain paf1, active compounds read low 1 | locus YCL011C, strain gbp2, active compounds read low 1.02 | locus YCL016C, strain dcc1, active compounds read low 1.01 | locus YCL029C, strain bik1, active compounds read low 1.05 | locus YCL069W, strain vba3, active compounds read low 1.03 | locus YCR088W, strain abp1, active compounds read low 1.01 | locus YDL005C, strain med2, active compounds read low 1.02 | locus YDL035C, strain GPR1, active compounds read low 1 | locus YDL040C, strain nat1, active compounds read low 1.02 | locus YDL074C, strain BRE1, active compounds read low 1.03 | locus YDL101C, strain DUN1, active compounds read low 1.01 | locus YDL134C, strain PPH21, active compounds read low 1.01 | locus YDL185W, strain tfp1, active compounds read low 1.01 | locus YDL192W, strain arf1, active compounds read low 1.01 | locus YDR001C, strain nth1, active compounds read low 1.04 | locus YDR069C, strain doa4, active compounds read low 1.03 | locus YDR101C, strain arx1, active compounds read low 1.02 | locus YDR137W, strain rgp1, active compounds read low 0.971 | locus YDR150W, strain NUM1, active compounds read low 1 | locus YDR159W, strain sac3, active compounds read low 1 | locus YDR162C, strain NBP2, active compounds read low 1.02 | locus YDR195W, strain ref2 1.03 | locus YDR297W, strain sur2, active compounds read low 1.02 | locus YDR318W, strain mcm21, active compounds read low 1.03 | locus YDR334W, strain swr1, active compounds read low 1 | locus YDR335W, strain msn5, active compounds read low 1.01 | locus YDR388W, active compounds read low 1.02 | locus YDR392W, strain spt3, active compounds read low 0.998 | locus YDR502C, strain sam2, active compounds read low 1.02 | locus YEL003W, strain gim4, active compounds read low 1.02 | locus YEL037C, strain rad23, active compounds read low 1.02 | locus YEL061C, strain CIN8 (second series), active compounds read low 1.02 | locus YEL061C, strain CIN8, active compounds read low 1.01 | locus YER015W, strain faa2, active compounds read low 1.02 | locus YER016W, strain bim1, active compounds read low 0.994 | locus YER110C, active compounds read low 1.01 | locus YER111C, strain swi4, active compounds read low 1.03 | locus YER155C, strain BEM2 (second series), active compounds read low 1.06 | locus YER155C, strain BEM2, active compounds read low 1.01 | locus YER167W, strain BCK2, active compounds read low 1.01 | locus YFR010W, strain ubp6, active compounds read low 1.02 | locus YGL078C, strain dbp3, active compounds read low 1.02 | locus YGL086W, strain mad1, active compounds read low 1.01 | locus YGL167C, strain pmr1, active compounds read low 1.03 | locus YGL173C, strain kem1, active compounds read low 1.01 | locus YGL227W, strain vid30, active compounds read low 1.01 | locus YGL240W, strain doc1, active compounds read low 1.02 | locus YGL248W, strain PDE1, active compounds read low 1.02 | locus YGL253W, strain hxk2, active compounds read low 1.02 | locus YGR078C, strain PAC10, active compounds read low 1.01 | locus YGR135W, strain pre9, active compounds read low 1.03 | locus YGR229C, strain SMI1, active compounds read low 1.02 | locus YGR252W, strain gcn5, active compounds read low 1.05 | locus YHR013C, strain ard1, active compounds read low 1.04 | locus YHR027C, strain rpn1, active compounds read low 1.02 | locus YHR030C, strain SLT2, active compounds read low 1.01 and 1 | locus YHR079C, strain IRE1 (second series), active compounds read low 1.02 | locus YHR079C, strain IRE1, active compounds read low 1 | locus YHR094C, strain hxt1, active compounds read low 1.02 | locus YHR129C, strain ARP1, active compounds read low 1.01 | locus YHR142W, strain chs7, active compounds read low 1.02 | locus YHR200W, strain rpn10, active compounds read low 1.03 | locus YIL066C, strain RNR3, active compounds read low 1.01 | locus YIL073C, strain SPO22, active compounds read low 1.06 | locus YIL125W, strain kgd1, active compounds read low 1.03 | locus YIR030C, strain dcg1, active compounds read low 1.02 | locus YJL092W, strain hpr5, active compounds read low 1.03 | locus YJL095W, strain BCK1 (second series), active compounds read low 1.02 | locus YJL095W, strain BCK1, active compounds read low 1.02 and 0.998 | locus YJL115W, strain asf1, active compounds read low 1.01 | locus YJL129C, strain trk1, active compounds read low 1.05 | locus YJL134W, strain LCB3, active compounds read low 1 | locus YJL154C, strain vps35, active compounds read low 1.03 | locus YJL164C, strain tpk1, active compounds read low 1.01 | locus YJL166W, strain qcr8, active compounds read low 1.03 | locus YJL168C, strain set2, active compounds read low 1.02 | locus YJL187C, strain SWE1 (second series), active compounds read low 1.02 | locus YJL187C, strain SWE1, active compounds read low 1.01 | locus YJR043C, strain POL32, active compounds read low 0.995

— PubChem BioAssay AID1159580 (chemical genetic matrix, 2015)
